Reference: PubChem BioAssay AID1159580 (chemical genetic matrix, 2015)
Hit rate of the full screen: of about 5,500 compounds, about 2,000 (36%) were called active. Roughly 18% stayed inconclusive and do not appear here. Cut-off read from the data, not from the text of the source: active = normalized growth mostly below about 0.91 (no sharp cut-off); inconclusive = no clear call, values can overlap the other calls; inactive = mostly above about 0.92. This is one part of the list.

Assay: chemical genetic growth profiling, strain panel (AID 1159580);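 note: tested at 20 µM; growth read once vehicle control cultures reached saturation at 30 °C; 1 = growth at the plate median or of vehicle wells; lower values mean less growth of the strain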
Settings: growth OD

Measured: normalized growth

c1cc2c(cc1[C@H]1OC[C@H]3[C@@H]1CO[C@H]3c1ccc3c(c1)OCO3)OCO2
active: S. cerevisiae deletion strains, locus YKL068W, hits give low values 0.929 | S. cerevisiae deletion strains, locus YKL085W, strain MDH1 (second series), hits give low values 0.915 | S. cerevisiae deletion strains, locus YKL085W, strain MDH1, hits give low values 0.915 | S. cerevisiae deletion strains, locus YKL160W, strain elf1, hits give low values 0.878 | S. cerevisiae deletion strains, locus YKR001C, strain vps1, hits give low values 0.683 | S. cerevisiae deletion strains, locus YKR026C, strain gcn3, hits give low values 0.916 | S. cerevisiae deletion strains, locus YKR091W, strain srl3, hits give low values 0.899 | S. cerevisiae deletion strains, locus YLL001W, strain dnm1, hits give low values 0.887 | S. cerevisiae deletion strains, locus YLL026W, hits give low values 0.922 | S. cerevisiae deletion strains, locus YLL041C, strain sdh2, hits give low values 0.926 | S. cerevisiae deletion strains, locus YLR039C, strain RIC1, hits give low values 0.398 | S. cerevisiae deletion strains, locus YLR102C, strain apc9, hits give low values 0.923 | S. cerevisiae deletion strains, locus YLR221C, strain rsa3, hits give low values 0.886 | S. cerevisiae deletion strains, locus YLR258W, strain gsy2, hits give low values 0.914 | S. cerevisiae deletion strains, locus YLR262C, strain YPT6 (second series), hits give low values 0.455 | S. cerevisiae deletion strains, locus YLR262C, strain YPT6, hits give low values 0.415 | S. cerevisiae deletion strains, locus YLR268W, strain sec22, hits give low values 0.833 | S. cerevisiae deletion strains, locus YLR320W, strain mms22, hits give low values 0.732 | S. cerevisiae deletion strains, locus YLR330W, strain CHS5, hits give low values 0.816 | S. cerevisiae deletion strains, locus YLR342W, strain FKS1 (second series), hits give low values 0.77 | S. cerevisiae deletion strains, locus YLR342W, strain FKS1, hits give low values 0.9 | S. cerevisiae deletion strains, locus YLR418C, strain cdc73, hits give low values 0.692 | S. cerevisiae deletion strains, locus YML032C, strain rad52, hits give low values 0.902 | S. cerevisiae deletion strains, locus YML120C, strain ndi1, hits give low values 0.897 | S. cerevisiae deletion strains, locus YML124C, strain tub3, hits give low values 0.902 | S. cerevisiae deletion strains, locus YMR058W, strain fet3, hits give low values 0.896 | S. cerevisiae deletion strains, locus YMR078C, strain ctf18, hits give low values 0.892 | S. cerevisiae deletion strains, locus YMR125W, strain sto1, hits give low values 0.826 | S. cerevisiae deletion strains, locus YMR205C, strain PFK2, hits give low values 0.774 | S. cerevisiae deletion strains, locus YNL071W, strain lat1, hits give low values 0.614 | S. cerevisiae deletion strains, locus YNL153C, strain GIM3, hits give low values 0.822 | S. cerevisiae deletion strains, locus YNL307C, strain MCK1, hits give low values 0.797 | S. cerevisiae deletion strains, locus YNR049C, strain mso1, hits give low values 0.917 | S. cerevisiae deletion strains, locus YNR052C, strain pop2, hits give low values 0.899 | S. cerevisiae deletion strains, locus YOL147C, strain pex11, hits give low values 0.914 | S. cerevisiae deletion strains, locus YOR070C, strain gyp1, hits give low values 0.908 | S. cerevisiae deletion strains, locus YOR080W, strain dia2, hits give low values 0.909 | S. cerevisiae deletion strains, locus YOR083W, strain WHI5, hits give low values 0.877 | S. cerevisiae deletion strains, locus YOR144C, strain elg1, hits give low values 0.907 | S. cerevisiae deletion strains, locus YOR184W, strain ser1, hits give low values 0.624 | S. cerevisiae deletion strains, locus YOR265W, strain rbl2, hits give low values 0.906 | S. cerevisiae deletion strains, locus YOR270C, strain vph1, hits give low values 0.639 | S. cerevisiae deletion strains, locus YOR290C, strain snf2, hits give low values 0.828 | S. cerevisiae deletion strains, locus YOR316C, strain cot1, hits give low values 0.912 | S. cerevisiae deletion strains, locus YPL051W, strain arl3, hits give low values 0.865 | S. cerevisiae deletion strains, locus YPL078C, strain atp4, hits give low values 0.863 | S. cerevisiae deletion strains, locus YPL240C, strain hsp82, hits give low values 0.919 | S. cerevisiae deletion strains, locus YPR119W, strain clb2, hits give low values 0.914 | S. cerevisiae deletion strains, locus YPR141C, strain kar3, hits give low values 0.897 | S. cerevisiae deletion strains, locus YPR163C, strain tif3, hits give low values 0.866 | S. cerevisiae deletion strains, locus YPR167C, strain met16, hits give low values 0.887 | S. cerevisiae deletion strains, strain wtn01, hits give low values 0.854
inactive: S. cerevisiae deletion strains, locus YJR075W, strain HOC1, hits give low values 0.914 | S. cerevisiae deletion strains, locus YKL009W, strain mrt4, hits give low values 0.922 | S. cerevisiae deletion strains, locus YKL190W, strain CNB1, hits give low values 0.947 | S. cerevisiae deletion strains, locus YLR027C, strain aat2, hits give low values 0.931 | S. cerevisiae deletion strains, locus YLR058C, strain SHM2, hits give low values 0.943 | S. cerevisiae deletion strains, locus YLR113W, strain HOG1, hits give low values 0.865 | S. cerevisiae deletion strains, locus YLR357W, strain rsc2, hits give low values 0.951 | S. cerevisiae deletion strains, locus YLR370C, strain arc18, hits give low values 0.914 | S. cerevisiae deletion strains, locus YLR371W, strain rom2, hits give low values 0.912 | S. cerevisiae deletion strains, locus YLR384C, strain iki3, hits give low values 0.936 | S. cerevisiae deletion strains, locus YML016C, strain PPZ1, hits give low values 0.947 | S. cerevisiae deletion strains, locus YMR129W, hits give low values 0.925 | S. cerevisiae deletion strains, locus YMR223W, strain ubp8, hits give low values 0.914 | S. cerevisiae deletion strains, locus YMR231W, strain pep5, hits give low values 0.934 | S. cerevisiae deletion strains, locus YMR307W, strain GAS1, hits give low values 0.9 | S. cerevisiae deletion strains, locus YNL067W, strain RPL9B, hits give low values 0.957 | S. cerevisiae deletion strains, locus YNL128W, strain TEP1, hits give low values 1.01 | S. cerevisiae deletion strains, locus YNL183C, strain NPR1, hits give low values 0.925 | S. cerevisiae deletion strains, locus YNL209W, strain ssb2, hits give low values 0.958 | S. cerevisiae deletion strains, locus YNL233W, strain BNI4, hits give low values 0.882 | S. cerevisiae deletion strains, locus YNL248C, strain rpa49, hits give low values 0.948 | S. cerevisiae deletion strains, locus YNL250W, strain rad50, hits give low values 0.929 | S. cerevisiae deletion strains, locus YNL271C, strain bni1, hits give low values 0.932 | S. cerevisiae deletion strains, locus YNL298W, strain CLA4, hits give low values 0.922 | S. cerevisiae deletion strains, locus YNL322C, strain KRE1 (second series), hits give low values 0.907 | S. cerevisiae deletion strains, locus YNL322C, strain KRE1, hits give low values 0.94 | S. cerevisiae deletion strains, locus YOL012C, strain htz1 0.632 | S. cerevisiae deletion strains, locus YOR001W, strain rrp6, hits give low values 0.945 | S. cerevisiae deletion strains, locus YOR061W, strain CKA2, hits give low values 0.948 | S. cerevisiae deletion strains, locus YOR069W, strain VPS5, hits give low values 0.962 | S. cerevisiae deletion strains, locus YOR106W, strain vam3, hits give low values 0.908 | S. cerevisiae deletion strains, locus YOR136W, strain idh2, hits give low values 0.973 | S. cerevisiae deletion strains, locus YOR231W, strain MKK1, hits give low values 0.897 | S. cerevisiae deletion strains, locus YPL055C, strain LGE1, hits give low values 0.923 | S. cerevisiae deletion strains, locus YPL106C, strain sse1, hits give low values 0.886 | S. cerevisiae deletion strains, locus YPL241C, strain CIN2, hits give low values 0.945 | S. cerevisiae deletion strains, locus YPL256C, strain CLN2, hits give low values 0.898 | S. cerevisiae strains, strain wild type, hits give low values 0.93
